Laboratory results as given in PubChem BioAssay (Tox21).
Records with an inconclusive call do not appear. Where a call stands in place of a potency, no number is given. Activity calls are given as the source filed them. Calls follow the shape of the dose curve; as a rule, active = well fitted cell-killing curve with a large enough effect in the repeat runs; inconclusive = weak or mixed curves, or effect the other way; inactive = flat fitted curve, though single readings scatter.

assay: cAMP Responsive Elements (CRE) small molecule agonists, cell-based qHTS assay: qHTS cell viability counter screen (AID 2060914); settings: CRE-bla HEK293T viability, CellTiter-Glo luminescence, 5 h; series mostly up to 92.4 µM; also: nearly all actives have a fitted effect of over 50% in size
Method in brief: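 HEK 293T CRE-bla; DMEM + 10% dialyzed FBS, 25 mM HEPES; 18 h pre-incubation; compound 3 h, 37 °C/5% CO2; CellTiter-Glo added after reporter read; luminescence after 30 min RT.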

SMILES	Potency
Clc1cccc(Cl)c1NC1=NCCN1	inactive
CCOC(=O)Cn1cccc1-c1nc(-c2ccc(OC)cc2)c(-c2ccc(OC)cc2)s1	inactive
Cc1ccc(C=O)s1	inactive
CC(C)=CCCC(C)CCO (stereo not given)	inactive
CC(C)(C)c1ccc(CCC=O)cc1	inactive
CC1=CC2C3CC(C=C3C)C2C1 (stereo not given)	inactive
O=C1NS(=O)(=O)c2ccccc21	inactive
CN(C)CCCN1c2ccccc2Sc2ccccc21	inactive
CC(=O)Oc1ccc(C2(c3ccc(OC(C)=O)cc3)C(=O)Nc3ccccc32)cc1	inactive
CC(C)(C)OCC1CO1 (stereo not given)	inactive
CC(=O)[C@H]1CC[C@H]2[C@@H]3C[C@H](C)C4=CC(=O)CC[C@]4(C)[C@H]3[C@@H](O)C[C@]12C	inactive
CC1=CC(C)(C)Nc2ccccc21	inactive
N#Cc1cscn1	inactive
CC(=O)C(=O)O	inactive
Cc1cccc(OCCOc2cccc(C)c2)c1	inactive
CCOC(=O)c1ccc(O)cc1	inactive
CN(C)CCCSc1ccccc1NC(=O)/C=C/c1ccccc1	inactive
CCCCCCCCC(CCCCCC)C(=O)O (stereo not given)	inactive
COC(=O)C(C)(C)C	inactive
CCCCN(CCCC)CCC(O)c1cc2c(Cl)cc(Cl)cc2c2cc(C(F)(F)F)ccc12 (stereo not given)	inactive

SMILES	Potency
CCCCCCCCCCCCCCCBr	inactive
CN(C)c1ccc2nc3ccc(=[N+](C)C)cc-3sc2c1	inactive
Cc1ccc(OC(=O)c2ccccc2O)cc1	inactive
CC(C)O.CC(C)O.CCOC(=O)/C=C(\C)O.CCOC(=O)/C=C(\C)O.[Ti]	inactive
Nc1ccc(S(=O)(=O)O)c(N)c1	inactive
C[C@@H](O)[C@H]1C(=O)N2C(C(=O)O)=C(SCCN=CN)C[C@H]12	inactive
O=C1O[C@@H]2[C@@H](O)[C@H](O)O[C@@H]2[C@H]1O	inactive
Cc1ccc(C2OC[C@@H]3OC(c4ccc(C)cc4)O[C@H]([C@H](O)CO)[C@@H]3O2)cc1 (stereo not given in full)	inactive
Clc1ccccc1CN1CCc2sccc2C1	inactive
NC(N)=NC(=O)c1nc(Cl)c(N)nc1N	inactive
C=COCCCCO	inactive
CC(c1cc(C(C)(C)C)cc(C(C)(C)C)c1O)c1cc(C(C)(C)C)cc(C(C)(C)C)c1O	inactive
Cc1cccc(O)c1N	inactive
CCOC(=O)OC(=O)OCC	inactive
CC(C)(C)CC(=O)OCC(=O)[C@@]1(O)CC[C@H]2[C@@H]3CCC4=CC(=O)C=C[C@]4(C)[C@H]3[C@@H](O)C[C@@]21C	inactive
O=C(Cn1ccnc1[N+](=O)[O-])NCCO	inactive
CCC(O)CO (stereo not given)	inactive
Cc1c(F)cc2c(=O)c(C(=O)O)cn3c2c1CCC3C (stereo not given)	inactive
CCOC(=O)C(C)Oc1ccc(Oc2cnc3cc(Cl)ccc3n2)cc1 (stereo not given)	inactive
COC(=O)N/N=C/c1c[n+]([O-])c2ccccc2[n+]1[O-]	inactive
